Nrf2 activator: activates Nrf2 signaling | AREc32 ARE-luciferase reporter (MCF7-derived line), luminescence, 24 h | Potency, µM (series often up to 46.1 µM), for the others: at the top dose activation, actives largely listed as activators | actives 0.31% (n = 410,000) | AID 624171; also: % of control where 0% means no effect; nearly all actives have a fitted effect of over 65% in size
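Luciferase luminescence (Steady-Glo, 30 min at room temperature) served as the read-out of ARE activation in AREc32 cells treated with compounds for 24 hr at 37 deg C.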
ATXN2 expr inh: inhibitors of ATXN2 expression; Potency, µM (series often up to 57 µM), for inactives: at the highest dose activity change, negative = inhibition, hits mostly inhibitors; HEK-293 ATXN2-luciferase reporter, luminescence, 24 h; actives 0.72% (n = 360,000); also: % is scaled to controls: 0 for no effect and ±100 for the full control effect; nearly all actives have a fitted effect of over 55% in size
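qHTS (up to 57 uM final) was run with 24 h compound exposure of reporter cells at 37 °C. Each well was multiplexed: SteadyGlo luminescence measured ATXN2-luciferase expression after a fluorogenic Gly-Phe-AFC viability readout (25 uM final).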
S2 tox: reduces viability in counter-screen for ATXN expression inhibitors; Potency, µM (highest dose often 56.7 µM), most hits filed as cytotoxic; S2 cells (HEK-293 line with an ATXN2-luciferase reporter) viability, CellTiter-Fluor protease fluorescence, 24 h; actives 0.49% (n = 400,000); also: nearly all actives have a fitted effect of over 40% in size
Nrf2 inh: inhibitors of Nrf2 signaling | A549 ARE-Fluc reporter, luciferase luminescence, 18-24 h | Potency, µM (doses to about 46 µM), inactives show at the top dose activity change, negative = inhibition, actives largely listed as inhibitors | actives 2.1% (n = 360,000); also: % is scaled to controls: 0 for no effect and ±100 for the full control effect; nearly all actives have a fitted effect of over 60% in size
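Concentration-response testing used A549 ARE_Fluc cells at 5000 cells/well. Following an 18-24 h compound incubation, viability was read by fluorescence (Ex 405/Em 525) and luciferase output by luminescence.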
A549 viability: counter-screen for Nrf2 inhibitors: cytotoxicity in A549 cells; A549 ARE-Fluc cells, CellTiter-Fluor viability, 18-24 h; Potency, µM (doses to about 46 µM), for inactives: at the highest dose activity change, negative = cytotoxicity, most hits filed as inhibitors; actives 0.16% (n = 390,000); AID 504648; also: % is scaled to controls: 0 for no effect and ±100 for the full control effect
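Cytotoxicity counterscreen: CellTiter-Fluor fluorescence was measured in A549 ARE_Fluc cells after 18-24 h of compound exposure in a concentration series. The subsequent BugLite luminescent read reports ARE-luciferase activity.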
Numbers without * were called inactive; i = inactive; ? = inconclusive; · = no result given; [ ] = dose if it differs, or a comment. Shown are actives, neighbours in structure and some others; about 2.9% of the full set was active somewhere. Calls follow the shape of the dose curve; as a rule, active = well fitted curve in the direction sought with a large enough effect; inconclusive = small, poorly fitted or top-dose-only effect, or another doubt; inactive = no such curve, though single readings can be large; an effect the other way counts as inactive or inconclusive. Potency is read from the fitted curve at half-maximal effect.

SMILES	Nrf2 activator	ATXN2 expr inh	S2 tox	Nrf2 inh	A549 viability
CCCc1nc2ccc(C)cn2c1Cc1ccc(C)cc1	6%	?	25µM*	·	·
CCc1nc2oc3ccccc3c(=O)c2c(=O)n1-c1ccc(C)cc1	?	110%	i	i	-6%
Cc1ccccc1OCC(=O)Nc1ccncc1	0%	-4%	?	?	1%
COc1cccc(NC(=O)CSc2nc3ccccc3c(=O)n2C)c1	3%	·	?	15µM*	-10%
O=C(Nc1nc2ccccc2n1CCN1CCOCC1)c1cn(-c2ccccc2)nc1-c1ccccc1	0%	?	?	21µM*	?
Cc1cc(=O)c2cc(Br)ccc2n1CC(=O)NCc1ccccc1	-1%	-6%	?	?	1%
Cc1ccc(NN2C(=O)C=C(c3ccc(Cl)cc3)C2=O)cc1	11%	25µM*	·	7%	6%
C/C=C1\NC(=O)[C@H]2CSSCC/C=C/[C@H](CC(=O)N[C@H](C(C)C)C(=O)N2)OC(=O)C(C(C)C)NC1=O (stereo partly specified)	·	·	4.5µM*	·	·
C[C@@H]1CCC[C@H](C)N1NC(=O)c1ccc(Cl)c(S(N)(=O)=O)c1	-1%	10%	i	-7%	-1%
Cc1ccccc1Nc1c(-c2cccc(N(C)C)c2)nc2ccc(Br)cn12	4%	8%	i	2%	1%
Cc1ccc(C(C)C)c(OCc2ccc(C(=O)N/N=C/c3cccc(O)c3O)cc2)c1	4%	3µM*	i	?	?
CCOC(=O)COc1ccc(/C=C/[N+](=O)[O-])c(OCC(=O)OCC)c1	11%	8.9µM*	10µM*	·	?
COc1ccc2[nH]c3c(NCc4ccco4)ncnc3c2c1	3.2µM*	-18%	i	?	7%
CC1(C)CC2CC(C)(CN2S(=O)(=O)c2cccc(C(=O)O)c2)C1 (stereo unspecified)	0%	9%	i	3%	0%
COC(=O)[C@@H]1Cc2c([nH]c3ccccc23)C(C)(C)N1C(=O)CCl	10µM*	?	?	-14%	-7%
O=S1(=O)C=CC(Sc2nc3ccccc3[nH]2)C1 (stereo unspecified)	3%	13%	i	·	-2%
CS(=O)(=O)N(Cc1ccc(Cl)cc1)c1ccc(C(=O)NCC2CCCO2)cc1 (stereo unspecified)	0%	-6%	i	?	-4%
O=C(/C=C\Nc1ccccc1Br)c1ccc2c(c1)OCO2	0%	?	·	2.1µM*	-5%
O=C(NCCc1ccc(Cl)cc1)c1cnccn1	0%	20%	i	5%	-2%
Nc1ncnc2c1nc(Cl)n2[C@@H]1O[C@H](CO)[C@@H](O)[C@@H]1O	·	?	·	21µM*	-14%
CCOC(=O)C1=C(CN2CCC(C)CC2)NC(=O)NC1c1ccc(OC(C)C)cc1 (stereo unspecified)	0%	-34%	?	?	-11%
CS(=O)(=O)N(CC(=O)NCc1ccccc1Cl)c1cccc([N+](=O)[O-])c1	-1%	·	?	-15%	-1%
Cc1cc(F)ccc1S(=O)(=O)N1CCC2(CC1)OCCN2S(=O)(=O)c1cccs1	2%	-20%	i	12µM*	-12%
Cc1c(=O)n(OCc2ccccc2)c2ccccc2[n+]1[O-]	?	2%	i	·	-5%
Oc1ccc2ccccc2c1/C=N/Nc1ccccc1	8%	28%	i	2%	-2%
SMILES	Nrf2 activator	ATXN2 expr inh	S2 tox	Nrf2 inh	A549 viability
O=C(Nc1ccc(Oc2ccc(NC(=O)Nc3ccc([N+](=O)[O-])cc3)cc2)cc1)Nc1ccc([N+](=O)[O-])cc1	-1%	?	i	16µM*	?
CCC1=Nc2cc(C(=O)N3CCCCC3)ccc2Sc2ccc(C)cc21	0%	?	32µM*	-28%	-12%
COC(=O)c1ccccc1NC(=O)c1ccc(COc2cc(C)cc(C)c2)o1	0%	1%	i	-17%	-4%
Brc1ccc2nc(-c3ccco3)c(Cc3ccsc3)n2c1	?	11%	?	·	·
Cn1c(=O)n(C)c2cc([N+](=O)[O-])c(N3CCN(C(=O)c4ccccc4Br)CC3)cc21	3%	?	i	18µM*	?
CCCCCCNC(=O)CNC(=S)N(Cc1cccs1)C1CCCCC1	0%	?	i	16µM*	?
O=C(Nc1ccc(N2CCOCC2)cc1)c1ccc(COc2ccccc2)cc1	0%	-13%	i	?	6%
CCN(CC)CCNC(=O)c1ccc(-n2c(-c3ccccc3)cc3c2CCCC3)cc1	11µM*	·	·	?	2%
Cc1cccc(N2CCN(C(=O)c3cc(S(=O)(=O)N4CCOCC4)cn3C)CC2)c1C	-1%	-11%	i	-12%	-3%
COc1ccccc1CNC(=O)c1c(N)n(CCCN2CCOCC2)c2nc3ccccc3nc12	0%	?	i	18µM*	?
C1=C(c2sc3ccccc3c2-c2ccc(OCCN3CCOCC3)cc2)CCCC1	0%	3%	i	3%	-2%
O=C(Nc1nnc(-c2ccco2)s1)c1ccccc1	?	-31%	i	?	-5%[1.84 µM]
Nc1ccc(O)c2c1C(=O)c1ccccc1C2=O	6%	-18%	20µM*	-18%	?
O=C(N/N=C/c1sc(N2CCOCC2)nc1-c1ccccc1)c1ccccc1Cl	0%	0%	·	1%	2%
O=C(/C=C/c1ccccc1Cl)Nc1cccc(S(=O)(=O)NC2=NCCCCC2)c1	15%	-8%	?	9.2µM*	?
CCCc1nc2oc3c(OC)ncnc3c2c2c1COC(C)(C)C2	0%	-1%	i	6%	5%[1.84 µM]
C#CCOCCOCCOCCNc1nc(N2CCN(C(=O)CCCCCCCCCCNC(=O)Cn3cc(C[C@@H](C)O)nn3)CC2)nc(N2CCN(C(=O)CCCCCCCCCCNC(=O)[C@H](CCCCN)n3cc(C[C@@H](C)CC)nn3)CC2)n1	-3%	25µM*	20µM*	?	?
O=C(NC1CCCC1)c1csc2c1CCCC2	4%	18%	i	24%	-3%
COc1ccc(OC(=O)NCCc2ccccc2)cc1	2%	56%	i	?	0%
c1ccc(N2CC3COc4ccccc4C3=N2)cc1 (stereo unspecified)	8.9µM*	84%	·	?	?
COc1ccc(N2C3=C(CC4=C2CC(C)(C)CC4=O)C(=O)CC(C)(C)C3)cc1	-3%	16µM*	i	?	-26%
O=S(=O)(c1ccc(SCCOc2ccc(Cl)cc2)nc1)N1CCCC1	0%	?	i	18µM*	-7%
Cn1c(SCc2ccc(F)cc2)nc2ccc(C(=O)NCc3ccc(Cl)cc3)cc21	3%	-33%	?	15µM*	2%
CCOC(=O)c1c(-c2ccc(OC)cc2)csc1NC(=O)CSc1ncnc2sccc12	0%	·	i	15µM*	20%
OCCCNc1c2ccccc2nc2ccccc12	-1%	?	?	8.2µM*	?

Assay outcomes (PubChem)
